Whole data set: some 81,000 sequences, median “one-hybrid fitness for binding NBS DNA” near -0.1, cut for the highest 2% near 0.36. For the sample, the highest values were picked, then their nearest neighbours and some sequences at random.
B1: Caulobacter ParB omega fusion; a variant is named by its letters at X, in order, B8GW30 (parent)
chain: MESVVVGEPGMSEGRRGLGRGLSALLGEVDAAPAQAPGEQLGGSREAPIEILQRNPDQPRRTFREEDLEDLSNSIREKGVLQPILVRPSPDTAGEYQIVAGERAWRAAQRAGLKTVPIMVRELDDLAVLEIGIIENVQRADLNVLEEALSYKVLMEKFERTQENIAQTIGKSXSHVANXMRLLXLPDEVQSYLVSGELTAXHARAIAAAADPVALAKQIIEGGLSVRETEALARKAPNLSAGKSKGGRPPRVKDTDTQALESDLSSVLGLDVSIDHRGSTGTLTITYATLEQLDDLCNRLTRGI

Variants of: B1
Assay: one-hybrid fitness for binding NBS DNA (the Noc-binding site; scaled: cognate 1, non-cognate 0); higher = stronger binding
Details: with NBS DNA site
In short: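 Pre- and post-selection plasmids were Illumina-sequenced, three replicate libraries were pooled, and any variant with under 10 reads was removed. The libraries were Caulobacter ParB with four specificity codons randomised, selected in E. coli USO through a HIS3 reporter whose site is 19 bp from the promoter. Cells grew 48 hours at 37°C on M9 without histidine, with 0.1 mM IPTG and 5 mM 3-AT. Fitness is the log change in variant-to-wild-type read ratio, rescaled against cognate and non-cognate.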

Variant	one-hybrid fitness for binding NBS DNA
QRGQ	0.435
QRGM	0.436
QSGM	≤ 0.2
QPGC	≤ 0.2
QRGD	0.293
QCGM	≤ 0.2
QRGS	0.7
QCGC	0.244
QSGQ	≤ 0.2
QRGC	0.402
QRGP	0.301
QCGQ	0.24
VHHD	≤ 0.2
KQFT	≤ 0.2
IGSG	≤ 0.2
ERAV	≤ 0.2
LHVR	≤ 0.2
AGVC	≤ 0.2
QSQV	≤ 0.2
LPLC	≤ 0.2
DDTM	≤ 0.2
HYPY	≤ 0.2
IAHC	≤ 0.2
SVFR	≤ 0.2
YVTV	≤ 0.2
PPVI	≤ 0.2

Variant	one-hybrid fitness for binding NBS DNA
KLLL	≤ 0.2
QPIT	≤ 0.2
QRIT	0.678
QCIT	0.432
QAPT	0.23
QRPG	≤ 0.2
QRIP	≤ 0.2
QRPT	0.576
QSIT	0.353
RPKK	≤ 0.2
VPVE	≤ 0.2
TFHR	≤ 0.2
VTIG	≤ 0.2
DETM	≤ 0.2
LSSE	≤ 0.2
IPSD	≤ 0.2
QSKS	0.645
QSDH	≤ 0.2
QSVH	≤ 0.2
QCKS	0.711
QPKS	≤ 0.2
QSKH	0.587
QIKN	0.223
QIVS	≤ 0.2
QNKS	0.355
QIKS	0.497

Variant	one-hybrid fitness for binding NBS DNA
TVQG	≤ 0.2
DATH	≤ 0.2
YDTE	≤ 0.2
TATG	≤ 0.2
KRHE	≤ 0.2
MHPT	≤ 0.2
RINQ	≤ 0.2
QTAR	0.768
QTFF	≤ 0.2
QTAY	0.306
QTFG	≤ 0.2
QTAQ	0.251
QTFR	0.584
SPYR	≤ 0.2
SHAM	≤ 0.2
QYRA	0.558
QYYA	0.271
QYKA	0.531
QYNA	0.269
QYVA	≤ 0.2
QYDA	≤ 0.2
QPFC	≤ 0.2
FPTR	≤ 0.2
KLDM	≤ 0.2
RRHY	0.452
RCQY	≤ 0.2

Variant	one-hybrid fitness for binding NBS DNA
RCHY	0.215
RRQY	0.525
RSSY	≤ 0.2
RRFY	0.314
RCAY	≤ 0.2
RCSY	≤ 0.2
RRAY	0.405
RPQY	≤ 0.2
RRSY	0.393
RSHY	≤ 0.2
SRQM	≤ 0.2
LMKG	≤ 0.2
SMNN	≤ 0.2
YTVM	≤ 0.2
DLVK	≤ 0.2
HQPS	≤ 0.2
VMQT	≤ 0.2
SRLY	≤ 0.2
RIDV	≤ 0.2
AWTG	≤ 0.2
PYAQ	≤ 0.2
HRAG	≤ 0.2
RNYQ	≤ 0.2
RRYY	0.349
RCNY	0.221
RRDY	0.306

Variant	one-hybrid fitness for binding NBS DNA
RRNY	0.589
RCRY	0.363
RRRY	0.798
WRPY	≤ 0.2
LPLQ	≤ 0.2
QWKR	0.356
QRVR	0.839
NRKR	0.309
QRKR	1.08
YQNG	≤ 0.2
TVTR	≤ 0.2
LWNE	≤ 0.2
YAMR	≤ 0.2
YPHD	≤ 0.2
LNNS	≤ 0.2
RSGW	≤ 0.2
YQIT	≤ 0.2
RFAL	≤ 0.2
AGTL	≤ 0.2
QHKS	0.655
QHVQ	0.283
QHKP	0.255
QHYQ	≤ 0.2
QHKD	≤ 0.2
QHDH	≤ 0.2
QHKF	0.297

Variant	one-hybrid fitness for binding NBS DNA
QHKN	0.427
QHKH	0.546
QHKQ	0.404
QHVN	≤ 0.2
QHKG	0.345
KHEE	≤ 0.2
SFKI	≤ 0.2
QVDA	≤ 0.2
RIMY	≤ 0.2
HVLC	≤ 0.2
GDVT	≤ 0.2
GYMF	≤ 0.2
QQLN	≤ 0.2
QQLT	0.45
QQRT	0.8
QQEI	≤ 0.2
QQWC	≤ 0.2
QQES	0.23
QQET	0.371
QQLD	≤ 0.2
QQWT	0.44
KQWT	≤ 0.2
KQRT	0.225
NQRT	≤ 0.2

From a collection of fitness landscapes (doi:10.1016/j.celrep.2020.107928)
